# Screening results from PubChem.
# Rows were chosen to be rich in hits. Some 19% of all compounds tested hit in one or more screens of this group.
# HT1080 IDH1KD tx – qHTS for induction of synthetic lethality in tumor cells producing 2HG: qHTS for the HT-1080-IDH1KD cell line | hit rate 2% among 360,000 | Potency, µM (series often up to 46.1 µM), hits mostly cytotoxic | AID 686971, 2013 | HT-1080 IDH1 knockdown viability, ATP luminescence, 48 h
#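 Knockdown cells (IDH1KD HT-1080) received compounds 2 h after plating at 750 cells/well and were kept 48 h at 37 °C in 5% FBS RPMI. A CellTiter-Glo luminescence read gave % activity for curve fitting.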
# IL1B secr inh – qHTS for Inhibitors of Inflammasome Signaling: IL-1-beta AlphaLISA Primary Screen; THP-1 LPS/ATP IL-1B secretion, AlphaLISA, 16 h; active compounds read low; activity change, % at 57.5 µM; hit rate 4.7% among 360,000; AID 743279, 2014; in the data active = activity change below about -50%; inconclusive = mostly about -30% to -49%
#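 Secreted IL-1B measured by AlphaLISA bead assay after 16 h compound exposure of THP-1 cells; compounds (final up to 57.5 uM) added 1 h before LPS (250 ng/mL) and ATP (1.25 mM) stimulation; lower signal means less secretion.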
# HT1080NT lethal – qHTS for induction of synthetic lethality in tumor cells producing 2HG: qHTS for the HT-1080-NT fibrosarcoma cell line | HT-1080-NT fibrosarcoma viability, CellTiter-Glo ATP luminescence, 48 h | Potency, µM (series often up to 46.1 µM), hits mostly cytotoxic | hit rate 1.6% among 360,000;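 note: NT is the 2HG producing partner of a matched IDH1 knockdown line; nearly all actives have a fitted effect of over 55% in size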
#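 Viability by CellTiter-Glo luminescence after 48 h compound exposure at 37C of HT-1080-NT cells (750/well, RPMI, 5% FBS). % activity scaled between DMSO wells and medium-only wells, then curve-fitted and categorized by curve class.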
# TDP1 cell noCPT – qHTS for Inhibitors of human tyrosyl-DNA phosphodiesterase 1 (TDP1): qHTS in cells in absence of CPT; DT40 Tdp1-/- hTDP1 cells, no CPT, ATP luminescence, 48 h; Potency, µM (titrated, usually from 46.2 µM), actives largely listed as inhibitors; hit rate 15% among 420,000; AID 686978, 2013; note: nearly all actives have a fitted effect of over 55% in size
#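 Compound effects on proliferation are scored in DT40 Tdp1-/-;hTDP1 cells in the absence of CPT. ATP levels (CellTiter-Glo luminescence) are recorded after a ≥48 hr, 37 °C incubation.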
# DT40 TDP1 CPT – qHTS for Inhibitors of human tyrosyl-DNA phosphodiesterase 1 (TDP1): qHTS in cells in presence of CPT; chicken DT40 Tdp1-/-;hTDP1 cells + 20 nM CPT, ATP luminescence, 48 h; Potency, µM (titrated, usually from 46.2 µM), actives largely listed as inhibitors; hit rate 12% among 420,000; note: nearly all actives have a fitted effect of over 55% in size
#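 Chicken DT40 Tdp1-/- cells stably complemented with human TDP1 were seeded at 400 cells/well in medium containing 20 nM camptothecin, exposed to pin-transferred compounds, and grown at 37 °C for at least 48 hr. Viability was read as ATP luminescence.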
# A number is an active result; n = inactive; u = inconclusive; x = not tested or not shown; [ ] = another dose, or the depositor's remark. Unless noted, calls come from the whole dose curve; as a rule, active = well fitted curve in the direction sought with a large enough effect; inconclusive = small, poorly fitted or top-dose-only effect, or another doubt; inactive = no such curve, though single readings can be large; an effect the other way counts as inactive or inconclusive.
SMILES,HT1080 IDH1KD tx,IL1B secr inh,HT1080NT lethal,TDP1 cell noCPT,DT40 TDP1 CPT
CC(=O)c1ccc(NS(=O)(=O)c2cc3c(cc2C)N(C)CCO3)cc1,16µM,n,u,u,10µM
CC(=O)N1CCN(C(=O)/C(C#N)=C/c2ccc3c(c2)OCO3)CC1,n,n,n,n,n
CNc1ccc(Br)cc(C(=O)/C=C/c2ccc(OC)cc2OC)c1=O,n,u,n,15µM,9.2µM
COC(=O)c1ccc(C)c(NS(=O)(=O)c2cn(C)nc2C)c1,n,n,n,n,n
CCC(C)(C)n1nnnc1C(c1ccc2ncccc2c1)N1CCN(c2nc3ccccc3s2)CC1 (stereo unspecified),u,n,u,u,21µM
Cc1ccc(/C=C/C(=O)N2CCN(S(=O)(=O)c3cccs3)CC2)o1,n,n,n,n,n
CCC(=O)c1cc(F)c(N2CCN(C(=O)c3ccco3)CC2)cc1C,n,n,n,29.1µM,u
Cc1ccc(-c2nnc(Nc3cccc(O)c3)c3ccccc23)cc1S(=O)(=O)NCCO,n,n,n,n,n
CN(Cc1ccc(OC(F)F)cc1)C(=O)c1cccc(S(=O)(=O)N2CCN(c3ccccc3)CC2)c1,n,-62,n,2.9µM,15µM
N#C/C(=C\c1ccc(OCc2ccccc2)cc1)C(N)=O,n,n,n,23µM,u
O=C(Nc1ccc(Cl)cc1)Nc1nc(-c2ccccc2O)cs1,n,-69,n,4.6µM,5.2µM
COC(=O)CCSCC(=O)N1N=C(c2ccc(OC)cc2)CC1c1cccc(OC)c1OC (stereo unspecified),n,n,n,u,u
Cc1ccc2occ(/C=N/NC(=O)c3ccccc3Br)c(=O)c2c1,n,n,n,n,u
COCCNc1nc(-c2ccccc2C(F)(F)F)nc2ccccc12,x,x,x,n,n
Cc1ccc(NNC(=O)c2c(F)cccc2Cl)cc1C,n,n,n,n,n
CC(C)(C)n1nnnc1C(c1ccccc1)N1CCN(c2c(Cl)cncc2Cl)CC1 (stereo unspecified),n,n,n,16.4µM,u
O=C(NCCc1ccccc1)C1CCN(c2ncnc3c2nc2n3CCCCC2)CC1,x,x,x,n,n
CCCS(=O)(=O)c1ncc(Cl)c(C(=O)Nc2c(C(=O)c3ccccc3)oc3ccccc23)n1,x,x,x,u,n
Cc1ccc2nc3c(cc(C(=O)NCc4ccccc4)c(=N)n3CCCn3ccnc3)c(=O)n2c1,n,u,n,u,u
Cn1nc(C(C)(C)C)cc1C(=O)N1CCCCC1c1cc(C(=O)Nc2cccc3c2CCCC3)no1 (stereo unspecified),u,n,u,u,u
Cc1ccc(NC(=O)c2nc(S(=O)(=O)Cc3ccccc3F)ncc2Cl)cc1,x,x,x,0.891µM,1.26µM
O=C(NC1CCCC1)c1cccc2c1C(=O)c1ccc(/C=C/c3ccccc3)cc1S2(=O)=O,n,n,n,18.4µM,u
CCC(C)(C(=O)NC1CCCCC1)N(Cc1ccco1)C(=O)c1ccc2c(c1)OCO2 (stereo unspecified),n,n,n,8.2µM,12µM
CCCN(CCC)c1nn2c(=O)c(C(=O)NCc3cccc(OC)c3)cnc2s1,x,x,x,16µM,u
CCN1CCN(c2cc(C)c3cc(NC(=O)c4cncc(Br)c4)ccc3n2)CC1,n,-54,n,u,u
SMILES,HT1080 IDH1KD tx,IL1B secr inh,HT1080NT lethal,TDP1 cell noCPT,DT40 TDP1 CPT
COc1cccc(N2CC(C(=O)Nc3nnc(SCCC4OCCO4)s3)CC2=O)c1 (stereo unspecified),n,n,n,n,n
O=S(=O)(N=C1C=CC(=NS(=O)(=O)c2ccccc2)c2ccccc21)c1ccccc1,u,n,n,6.5µM,7.3µM
COC(=O)c1cccc(NC(=S)NCc2ccco2)c1,n,n,n,15µM,16µM
CCN(CC)CCC(=O)N1c2ccccc2CCc2ccc(NC(=O)OC)cc21,u,-62.5,n,n,n
COc1ccc(C)cc1NC(=O)C1CCCN(c2ncnc3onc(C)c23)C1 (stereo unspecified),x,x,x,16µM,u
O=C(Cn1nnc2ccccc21)Nc1ccccc1[N+](=O)[O-],u,-79,n,n,n
COc1ccccc1CNc1ncncc1-c1ccccc1CN(C)C,x,x,x,u,n
CCOc1ccc(-n2c(SCc3nc(-c4cccs4)no3)nnc2-c2ccncc2)cc1,u,n,u,n,n
COc1ccc(N(CC(=O)Nc2ccc(Cl)cc2C)S(=O)(=O)c2ccccc2)c(OC)c1,x,x,x,18.4µM,u
CC(=O)Oc1c(S(=O)(=O)c2ccc(C)cc2)c(C)nn1C(C)(C)C,n,n,n,n,n
COc1ccc(C)cc1-n1cnnn1,n,n,n,n,n
NNC(=O)c1nnsc1-c1csnn1,n,n,n,n,n
COc1cc2cc(C)c3nnc(SCC(=O)Nc4cc(C)on4)n3c2cc1OC,n,n,n,u,n
Clc1ccc2nc(-c3ccccn3)c(Nc3ccc4c(c3)OCO4)n2c1,n,n,n,21µM,u
O=C(c1ccc(Cl)cc1)C1C2C(=O)N(c3ccccc3)C(=O)C2C2CCCN21 (stereo unspecified),n,n,n,n,n
O=C(N[C@@H]1c2ccccc2C2(CCN(C(=O)c3cc4ccccc4oc3=O)CC2)[C@H]1O)c1cccnc1,x,x,x,n,n
CC(=O)c1cccc(NC(=S)NCCc2ccc(F)cc2)c1,n,n,n,u,n
O=C1NCCN1CCNc1nc(NCC2CC2)nc2cc(-c3ccccc3)sc12,u,x,u,21µM,u
COC(=O)c1ccc(CN(c2ccc(C)cc2)S(=O)(=O)c2ccc3c(c2)OCCO3)o1,n,n,n,16µM,12µM
O=C(/C=C\c1cn(-c2ccccc2)nc1-c1ccccc1)Nc1nccs1,21µM,n,15µM,u,15µM
COc1cc(C(=O)O/N=C(\N)c2ccncc2)cc(OC)c1OC,n,n,n,u,u
O=C(c1ccc(S(=O)(=O)N2CCOCC2)cc1)N1CCOCC1,n,n,n,n,n
